Reference: the supplement of paper PMC10849652
About 7,900 targets were measured; listed, in parts, are those with a hit and a random draw of the rest. About 0.6% of all pairs of compound and target were hits.

Tests used:
Experiment in all cases: log2 fold change, soluble protein after heating vs DMSO (PISA); higher = thermal stabilisation; K562 cells, 10 uM, 30 min; active = over 0.2 and 3.5 SD of the protein, either way, in both replicates (recomputed)
[1] = compound: COC1=CC=C(C=C1)CN2C=CC3=C2C=C(C=C3)C(=O)NO
Summary of the method: (§1)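 K562 cells at 2×10^6 cells/mL were exposed to 10 μM compound for 30 min, then aliquots were heated for 3 min across 48°C-58°C, pooled, and extracted in PBS containing 0.5% NP-40 at 4°C. The supernatant after 21,000xg for 90 min was taken as soluble protein and measured by TMTpro 16plex LC-MS/MS with channel sums equalised. Thermal stability is reported relative to control samples, with values from duplicates. Fold changes are given on a log2 scale.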

[2] = compound: CON(C)C(=O)N1N=C(c2cc(F)ccc2F)S[C@@]1(CCCN)c1ccccc1 [filanesib]
Summary of the method: as §1

[3] = compound: CO[C@H]1C[C@@H]2CC[C@@H](C)[C@@](O)(O2)C(=O)C(=O)N2CCCC[C@H]2C(=O)O[C@H]([C@H](C)C[C@@H]2CC[C@H](n3cnnn3)[C@H](OC)C2)CC(=O)[C@H](C)/C=C(\C)[C@@H](O)[C@@H](OC)C(=O)[C@H](C)C[C@H](C)/C=C/C=C/C=C/1C [zotarolimus]
Summary of the method: as §1

[4] = compound: COc1cc(C(=O)O)ccc1NC(=O)[C@@H]1N[C@@H](CC(C)(C)C)[C@](C#N)(c2ccc(Cl)cc2F)[C@H]1c1cccc(Cl)c1F [idasanutlin]
Summary of the method: as §1

[5] = compound: COc1cc(Nc2ncc3c(n2)-c2ccc(Cl)cc2C(c2c(F)cccc2OC)=NC3)ccc1C(=O)O [alisertib]
Summary of the method: as §1

[6] = compound: COc1cc2nc(-c3cc(F)ccc3O)nc(N[C@@H]3CNC[C@H]3C(C)(C)O)c2cc1OC
Summary of the method: as §1

[7] = compound: COc1cc2ncnc(Nc3ccc(F)c(Cl)c3)c2cc1OCCCN1CCOCC1 [gefitinib]
Summary of the method: as §1

[8] = compound: COc1cccc2cc(-c3nc([C@H]4CC[C@H](C(=O)O)CC4)n4ncnc(N)c34)[nH]c12
Summary of the method: as §1

[9] = compound: CS(=O)(=O)CCNCc1ccc(-c2ccc3ncnc(Nc4ccc(OCc5cccc(F)c5)c(Cl)c4)c3c2)o1 [lapatinib]
Summary of the method: as §1

[10] = compound: CS(=O)(=O)N1CCN(Cc2cc3nc(-c4cccc5[nH]ncc45)nc(N4CCOCC4)c3s2)CC1 [pictilisib]
Summary of the method: as §1

Measured: log2 fold change

DHFR (UniProt P00374)
inactive: [1] -0.057 | [2] 0.089 | [3] 0.065 | [4] -0.051 | [5] -0.08 | [6] 0.109 | [7] -0.021 | [8] -0.05 | [9] -0.061 | [10] 0.039

DMXL1 (UniProt Q9Y485)
inactive: [1] 0.023 | [2] 0.046 | [3] -0.008 | [4] -0.012 | [5] -0.003 | [6] 0.02 | [7] -0.029 | [8] -0.003 | [9] -0.02 | [10] -0.015

DNAH10 (UniProt Q8IVF4)
active: [1] 0.574
inactive: [2] -0.187 | [3] -0.046 | [5] -0.042 | [7] -0.04 | [8] 0.007 | [10] 0.052

DHRS13 (UniProt Q6UX07)
inactive: [1] -0.096 | [2] 0.298 | [3] 0.271 | [4] 0.057 | [5] -0.011 | [7] 0.081 | [8] -0.002 | [10] 0.026

DDX27 (UniProt Q96GQ7)
Chain of UniProt Q96GQ7 (Q96GQ7 whole entry, looked up): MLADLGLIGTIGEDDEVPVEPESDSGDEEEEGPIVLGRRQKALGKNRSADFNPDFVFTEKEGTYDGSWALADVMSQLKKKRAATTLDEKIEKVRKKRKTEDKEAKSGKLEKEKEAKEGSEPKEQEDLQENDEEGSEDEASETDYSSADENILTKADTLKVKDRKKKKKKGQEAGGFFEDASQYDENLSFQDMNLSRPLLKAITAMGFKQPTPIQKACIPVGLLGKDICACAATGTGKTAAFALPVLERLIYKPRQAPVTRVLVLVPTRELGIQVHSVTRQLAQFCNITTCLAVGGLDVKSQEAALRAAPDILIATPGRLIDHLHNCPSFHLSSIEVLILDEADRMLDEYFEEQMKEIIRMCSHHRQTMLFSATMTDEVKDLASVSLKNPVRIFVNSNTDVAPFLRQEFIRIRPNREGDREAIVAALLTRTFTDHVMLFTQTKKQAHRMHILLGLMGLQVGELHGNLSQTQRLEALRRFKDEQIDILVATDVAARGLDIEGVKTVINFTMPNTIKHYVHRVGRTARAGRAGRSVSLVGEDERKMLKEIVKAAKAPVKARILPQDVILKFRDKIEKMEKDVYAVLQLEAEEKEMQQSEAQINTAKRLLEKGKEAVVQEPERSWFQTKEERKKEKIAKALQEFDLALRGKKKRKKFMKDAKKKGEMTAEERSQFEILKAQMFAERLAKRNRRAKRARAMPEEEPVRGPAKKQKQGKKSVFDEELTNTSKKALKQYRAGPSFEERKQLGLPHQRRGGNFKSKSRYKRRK
inactive: [1] 0.091 | [2] 0.278 | [3] 0.071 | [4] 0.246 | [5] 0.415 | [7] 0.044 | [8] -0.138 | [10] 0.061

EIF2AK1 (UniProt Q9BQI3)
inactive: [1] -0.047 | [2] 0.014 | [3] -0.057 | [4] -0.035 | [5] 0.032 | [6] 0.01 | [8] -0.089 | [9] 0.025 | [10] -0.147

CUTA isoform 2 (UniProt O60888)
inactive: [1] 0.248 | [2] 0.108 | [3] -0.159 | [4] 0.002 | [5] -0.055 | [6] -0.225 | [7] 0.037 | [8] 0.012 | [9] 0.023 | [10] -0.358

EXOC5 (UniProt O00471)
inactive: [1] -0.005 | [2] -0.051 | [3] 0.089 | [4] -0.079 | [5] -0.01 | [6] 0.123 | [7] -0.024 | [8] -0.015 | [9] -0.028 | [10] -0.055

EIF3J isoform 2 (UniProt O75822)
inactive: [1] -0.099 | [2] 0.013 | [4] 0.107 | [5] -0.074 | [6] 0.051 | [7] 0.047 | [8] 0.02 | [9] -0.116

DLK1 (UniProt P80370)
inactive: [1] -0.021 | [3] -0.095

ELOVL7 (UniProt A1L3X0)
inactive: [3] 0.012 | [4] -0.118

ERF (UniProt P50548)
inactive: [2] 0.328 | [10] 0.148

DNAL1 (UniProt Q4LDG9)
inactive: [1] 0.009 | [3] 0.024 | [4] -0.098

EGR1 (UniProt P18146)
inactive: [2] 0.463 | [3] 0.125 | [4] 0.164 | [5] -0.54 | [6] -0.24 | [7] -0.183 | [8] 0.079 | [9] 0.067 | [10] -0.362

EHBP1 (UniProt Q8NDI1)
Chain of UniProt Q8NDI1 (Q8NDI1 whole entry, looked up): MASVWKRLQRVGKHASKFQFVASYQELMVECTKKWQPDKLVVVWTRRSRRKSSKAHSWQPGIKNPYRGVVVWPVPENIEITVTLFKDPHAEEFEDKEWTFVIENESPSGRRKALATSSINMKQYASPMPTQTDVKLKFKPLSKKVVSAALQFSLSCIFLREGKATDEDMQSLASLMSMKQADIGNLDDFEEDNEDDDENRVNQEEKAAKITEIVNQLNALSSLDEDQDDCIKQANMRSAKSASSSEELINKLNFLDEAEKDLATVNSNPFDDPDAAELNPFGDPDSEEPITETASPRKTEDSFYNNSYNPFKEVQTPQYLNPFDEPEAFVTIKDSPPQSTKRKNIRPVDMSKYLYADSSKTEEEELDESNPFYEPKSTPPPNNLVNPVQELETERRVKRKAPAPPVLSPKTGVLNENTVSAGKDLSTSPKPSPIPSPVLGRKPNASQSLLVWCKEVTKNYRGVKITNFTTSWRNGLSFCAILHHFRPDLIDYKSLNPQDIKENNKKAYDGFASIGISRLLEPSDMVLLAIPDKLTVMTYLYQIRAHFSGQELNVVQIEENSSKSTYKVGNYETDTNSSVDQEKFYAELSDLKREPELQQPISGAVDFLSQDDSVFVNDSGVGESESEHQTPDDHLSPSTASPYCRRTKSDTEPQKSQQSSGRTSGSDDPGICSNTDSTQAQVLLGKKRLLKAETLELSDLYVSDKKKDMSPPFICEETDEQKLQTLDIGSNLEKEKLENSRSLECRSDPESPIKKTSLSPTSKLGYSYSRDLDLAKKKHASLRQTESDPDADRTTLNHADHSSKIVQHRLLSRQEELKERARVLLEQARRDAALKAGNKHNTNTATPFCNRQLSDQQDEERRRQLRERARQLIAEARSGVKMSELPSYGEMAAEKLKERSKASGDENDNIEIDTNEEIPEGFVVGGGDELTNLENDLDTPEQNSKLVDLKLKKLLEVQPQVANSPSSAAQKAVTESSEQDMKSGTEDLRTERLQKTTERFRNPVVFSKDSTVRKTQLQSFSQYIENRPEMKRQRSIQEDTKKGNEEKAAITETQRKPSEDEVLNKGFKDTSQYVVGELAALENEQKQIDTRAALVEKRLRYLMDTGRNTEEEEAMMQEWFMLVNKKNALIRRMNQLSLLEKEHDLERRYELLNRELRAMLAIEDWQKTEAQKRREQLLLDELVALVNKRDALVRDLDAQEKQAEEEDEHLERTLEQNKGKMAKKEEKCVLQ
inactive: [3] -0.02 | [4] 0.031 | [5] 0.025 | [8] 0.086 | [10] 0.057

DENND1A isoform 6 (UniProt Q8TEH3)
inactive: [1] 0.154 | [6] -0.18 | [9] 0.06

EID1 (UniProt Q9Y6B2)
inactive: [2] 0.119 | [5] 0.024 | [6] 0.015 | [7] -0.031 | [8] -0.239 | [9] -0.097 | [10] 0.3

F2RL3 (UniProt Q96RI0)
inactive: [3] -0.075 | [4] -0.017 | [6] 0.017 | [9] 0.029

FAM135A (UniProt Q9P2D6)
inactive: [2] 0.13 | [7] 0.052

DEGS1 (UniProt O15121)
inactive: [2] -0.048 | [3] 0.027 | [4] 0.039 | [5] 0.028 | [6] -0.013 | [7] -0.002 | [8] -0.018 | [9] -0.034 | [10] 0

DDB1 isoform 2 (UniProt Q16531)
inactive: [2] 0.077 | [10] 0.094

DDX46, A0A0C4DG89
inactive: [5] -0.083 | [7] 0.261 | [8] 0.032

DHPS (UniProt M0R1T2)
inactive: [2] -0.057

ENTR1 (UniProt Q96C92)
inactive: [6] -0.065 | [9] 0.075

FAM160A2 isoform 2 (UniProt Q8N612)
inactive: [1] -0.082 | [3] 0.067 | [5] 0.031 | [7] 0.158 | [8] 0.103 | [10] -0.056

EEF1D isoform 3 (UniProt P29692)
inactive: [5] -0.067 | [8] -0.105

EPHB4 (UniProt P54760)
Chain of UniProt P54760 (P54760 whole entry, looked up): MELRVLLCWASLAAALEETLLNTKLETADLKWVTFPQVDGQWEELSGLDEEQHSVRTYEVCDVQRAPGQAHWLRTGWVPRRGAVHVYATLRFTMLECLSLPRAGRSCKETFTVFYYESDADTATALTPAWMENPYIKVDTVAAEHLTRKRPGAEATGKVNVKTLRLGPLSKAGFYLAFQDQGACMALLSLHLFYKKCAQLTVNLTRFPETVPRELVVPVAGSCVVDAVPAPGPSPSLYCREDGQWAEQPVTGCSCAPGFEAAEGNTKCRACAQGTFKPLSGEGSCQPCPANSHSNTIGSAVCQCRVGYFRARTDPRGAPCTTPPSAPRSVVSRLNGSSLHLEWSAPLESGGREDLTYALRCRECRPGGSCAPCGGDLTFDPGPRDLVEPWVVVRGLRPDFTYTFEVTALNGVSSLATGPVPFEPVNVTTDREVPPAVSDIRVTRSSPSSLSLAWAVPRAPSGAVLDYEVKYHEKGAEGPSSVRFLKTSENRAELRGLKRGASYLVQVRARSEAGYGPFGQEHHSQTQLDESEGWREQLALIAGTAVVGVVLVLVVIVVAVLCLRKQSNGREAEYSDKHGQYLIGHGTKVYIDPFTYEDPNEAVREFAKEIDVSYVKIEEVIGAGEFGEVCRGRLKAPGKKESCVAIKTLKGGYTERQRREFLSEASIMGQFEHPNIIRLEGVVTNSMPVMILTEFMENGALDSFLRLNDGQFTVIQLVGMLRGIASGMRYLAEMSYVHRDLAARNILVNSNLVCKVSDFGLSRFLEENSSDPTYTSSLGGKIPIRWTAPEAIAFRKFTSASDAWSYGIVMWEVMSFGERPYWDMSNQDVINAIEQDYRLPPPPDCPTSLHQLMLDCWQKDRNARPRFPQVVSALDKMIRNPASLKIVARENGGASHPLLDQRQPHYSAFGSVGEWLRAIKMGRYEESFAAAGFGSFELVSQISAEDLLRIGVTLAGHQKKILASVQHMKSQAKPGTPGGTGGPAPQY
inactive: [2] 0.134 | [5] -0.017 | [6] 0.395 | [9] 0.08
active: [8] -0.937

EIF4G1 (UniProt Q04637)
inactive: [3] -0.118 | [4] 0.071 | [10] -0.307

CYP24A1 (UniProt Q07973)
inactive: [1] 0.1 | [4] 0.039 | [5] -0.095 | [6] 0.091 | [7] -0.044 | [8] -0.306 | [9] 0.067 | [10] -0.059

DBNL (UniProt Q9UJU6)
inactive: [3] -0.324

FAM207A (UniProt Q9NSI2)
inactive: [1] -0.034 | [2] 0.238 | [4] 0.009 | [5] 0.238 | [6] 0.108 | [7] -0.124 | [8] -0.146 | [9] 0.041 | [10] -0.097

DERPC (UniProt P0CG12)
inactive: [1] -0.016 | [5] 0.021 | [7] 0.099 | [8] 0.086 | [10] -0.107

DNAJB1 (UniProt M0R128)
inactive: [3] -0.062

DCAF4 (UniProt Q8WV16)
inactive: [2] 0.018 | [5] -0.076 | [7] -0.012 | [8] 0.005 | [10] 0.074

DOLPP1 (UniProt Q86YN1)
inactive: [1] -0.05 | [3] -0.003 | [4] -0.043 | [5] -0.022 | [6] 0.129 | [7] 0.013 | [8] 0.011 | [9] -0.07

EDRF1 (UniProt Q3B7T1)
active: [3] 0.419
inactive: [2] 0.052 | [5] -0.033 | [8] 0.044 | [10] 0.244

ENTPD7 (UniProt Q9NQZ7)
Chain of UniProt Q9NQZ7 (Q9NQZ7 whole entry, looked up): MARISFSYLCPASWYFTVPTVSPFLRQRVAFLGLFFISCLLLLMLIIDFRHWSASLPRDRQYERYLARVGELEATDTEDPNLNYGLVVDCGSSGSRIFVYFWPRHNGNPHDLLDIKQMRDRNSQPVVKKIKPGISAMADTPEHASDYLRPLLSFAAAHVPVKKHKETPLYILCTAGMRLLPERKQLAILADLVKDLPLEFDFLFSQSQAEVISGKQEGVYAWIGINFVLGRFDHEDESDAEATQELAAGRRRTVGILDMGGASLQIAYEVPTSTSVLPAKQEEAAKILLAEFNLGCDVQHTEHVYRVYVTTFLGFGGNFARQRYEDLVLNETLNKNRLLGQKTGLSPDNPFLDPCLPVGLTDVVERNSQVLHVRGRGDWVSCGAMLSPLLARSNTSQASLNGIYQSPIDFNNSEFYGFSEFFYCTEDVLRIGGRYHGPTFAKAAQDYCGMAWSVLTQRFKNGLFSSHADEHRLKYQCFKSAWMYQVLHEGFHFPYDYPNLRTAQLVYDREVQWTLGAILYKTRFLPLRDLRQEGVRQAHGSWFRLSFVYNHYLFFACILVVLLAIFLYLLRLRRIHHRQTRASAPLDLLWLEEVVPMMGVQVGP
inactive: [1] -0.031 | [2] -0.268 | [5] -0.054 | [6] 0.06 | [7] -0.026 | [8] 0.03 | [9] 0.099

CTSS (UniProt P25774)
Chain of UniProt P25774 (P25774 whole entry, looked up): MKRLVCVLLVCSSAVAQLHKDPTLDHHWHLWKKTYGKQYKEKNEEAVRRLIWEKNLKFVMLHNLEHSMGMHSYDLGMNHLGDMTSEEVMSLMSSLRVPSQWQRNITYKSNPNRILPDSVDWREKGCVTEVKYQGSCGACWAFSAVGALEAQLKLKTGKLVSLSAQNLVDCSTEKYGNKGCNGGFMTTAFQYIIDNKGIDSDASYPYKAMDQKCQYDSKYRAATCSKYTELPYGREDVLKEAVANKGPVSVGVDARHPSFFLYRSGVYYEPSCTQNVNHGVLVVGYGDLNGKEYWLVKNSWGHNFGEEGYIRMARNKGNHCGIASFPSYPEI
inactive: [1] 0.019 | [2] 0.051 | [3] -0.081 | [10] -0.043

DCAF12 (UniProt Q5T6F0)
inactive: [2] -0.037 | [5] 0.073 | [8] 0.036 | [10] 0.16

DOP1A (UniProt Q5JWR5)
inactive: [5] -0.013 | [8] 0.02

FAM117B (UniProt Q6P1L5)
inactive: [1] 0.053 | [3] 0.007 | [4] -0.062 | [10] 0.208

ELOVL5 isoform 2 (UniProt Q9NYP7)
inactive: [2] -0.157 | [3] -0.041 | [4] -0.224 | [5] -0.026 | [6] -0.05 | [7] -0.142 | [8] 0 | [9] 0.094 | [10] 0

EEF2K (UniProt O00418)
active: [8] -0.896
inactive: [3] 0.021 | [5] 0.031 | [6] -0.062 | [9] -0.017 | [10] -0.014

EIF2AK3 (UniProt Q9NZJ5)
Chain of UniProt Q9NZJ5 (Q9NZJ5 whole entry, looked up): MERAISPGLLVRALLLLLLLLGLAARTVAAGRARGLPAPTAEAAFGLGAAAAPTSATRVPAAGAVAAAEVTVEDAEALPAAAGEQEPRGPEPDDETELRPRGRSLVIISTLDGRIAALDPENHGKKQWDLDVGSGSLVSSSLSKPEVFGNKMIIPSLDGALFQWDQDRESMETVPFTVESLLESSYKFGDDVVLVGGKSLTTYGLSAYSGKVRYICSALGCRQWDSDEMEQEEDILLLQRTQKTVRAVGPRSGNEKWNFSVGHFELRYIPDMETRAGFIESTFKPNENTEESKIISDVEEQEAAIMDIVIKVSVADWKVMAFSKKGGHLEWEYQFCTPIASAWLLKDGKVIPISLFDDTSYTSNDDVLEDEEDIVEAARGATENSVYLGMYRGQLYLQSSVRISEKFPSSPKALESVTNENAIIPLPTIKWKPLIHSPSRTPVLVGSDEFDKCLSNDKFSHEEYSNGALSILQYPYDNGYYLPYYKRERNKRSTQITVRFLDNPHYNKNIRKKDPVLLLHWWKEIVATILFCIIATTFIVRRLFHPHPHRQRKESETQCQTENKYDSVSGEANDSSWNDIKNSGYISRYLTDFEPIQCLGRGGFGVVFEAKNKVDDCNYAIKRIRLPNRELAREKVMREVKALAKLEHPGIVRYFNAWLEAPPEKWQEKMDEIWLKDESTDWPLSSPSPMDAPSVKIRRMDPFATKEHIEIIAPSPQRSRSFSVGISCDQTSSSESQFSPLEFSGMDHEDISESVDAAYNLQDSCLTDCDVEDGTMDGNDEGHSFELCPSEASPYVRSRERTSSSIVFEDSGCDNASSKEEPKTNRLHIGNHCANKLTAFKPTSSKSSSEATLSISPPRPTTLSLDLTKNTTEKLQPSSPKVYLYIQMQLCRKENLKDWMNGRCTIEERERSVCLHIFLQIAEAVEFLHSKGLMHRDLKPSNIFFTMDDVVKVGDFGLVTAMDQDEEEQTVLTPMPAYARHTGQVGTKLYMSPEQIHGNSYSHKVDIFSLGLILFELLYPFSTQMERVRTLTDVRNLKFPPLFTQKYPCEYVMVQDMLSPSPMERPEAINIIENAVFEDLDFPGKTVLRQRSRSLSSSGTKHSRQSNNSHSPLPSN
inactive: [1] 0.135 | [3] -0.06 | [4] -0.039 | [5] -0.141 | [6] 0.201 | [7] -0.161 | [8] 0.078 | [9] 0.146 | [10] -0.233

DENND10 (UniProt Q8TCE6)
inactive: [2] -0.133 | [3] -0.017 | [4] 0.003 | [5] -0.065 | [6] 0.114 | [7] 0.1 | [8] -0.05 | [9] -0.021

DDX11 (UniProt Q96FC9)
inactive: [1] -0.069 | [2] 0.144 | [4] -0.05 | [5] 0.088 | [6] 0.047 | [7] -0.009 | [9] -0.045
active: [8] 0.437

CTNNBL1 (UniProt Q8WYA6)
inactive: [6] -0.008 | [9] -0.581

ELMO1 (UniProt Q92556)
inactive: [1] -0.108 | [2] 0.072 | [5] 0.212 | [7] 0.017 | [8] 0.08
